In the supplement of paper PMC13392028:
In all, about 4,100 sequences were measured (“RBNS R-value (6-mer enrichment in protein-bound RNA vs input library)”: median about 0.99, highest 2% from about 1.4 on). Many of the other results were omitted from the sample, so the highest values are more common in it than they were.

System: PfIESI-1 RRM domain (Plasmodium falciparum ortholog aa 875-1232, GST fusion)
Assay: RBNS R-value (6-mer enrichment in protein-bound RNA vs input library) (ratio); higher = stronger binding preference; the methods of the paper give 50 / 100 / 500 nM protein instead
Experimental: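 RNA Bind-n-Seq: recombinant GST-tagged IESI-1 RRM domain was incubated at room temperature with a random 40-nt in vitro transcribed RNA library at 250, 500 or 1000 nM protein. Bound RNA was pulled down on glutathione beads and sequenced. R-value is the enrichment of each 6-mer in the bound RNA relative to the input library. Each 6-mer sits inside the random 40-mer context, not as an isolated oligo. Values are replicate 1 only.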

| Sequence | RBNS R-value (protein concentration: 250 nM) | RBNS R-value (protein concentration: 500 nM) | RBNS R-value (protein concentration: 1000 nM) |
| --- | --- | --- | --- |
| GAACUG | 1.07 | 1.11 | 1.11 |
| AUAAUG | 0.87 | 0.985 | 0.875 |
| UGACCG | 1.04 | 1.02 | 1.07 |
| AUAUAC | 0.837 | 0.813 | 0.766 |
| CAAAGA | 1.13 | 1.21 | 1.2 |
| CAUCAU | 0.806 | 0.8 | 0.838 |
| AAAAAA | 1.25 | 1.51 | 1.36 |
| UUGAUA | 1.72 | 1.92 | 1.6 |
| GGUGAA | 0.997 | 1.06 | 1.06 |
| GCCGAG | 1.23 | 1.16 | 1.2 |
| AAACGG | 1.06 | 1.07 | 1.08 |
| UAUGAA | 0.854 | 0.932 | 0.895 |
| GGCCCG | 1.26 | 1.11 | 1.23 |
| GAGAAA | 1.41 | 1.55 | 1.45 |
| GCAUGC | 1.01 | 0.974 | 1 |
| UGAUCC | 1.38 | 1.38 | 1.26 |
| ACACCC | 1.53 | 1.28 | 1.33 |
| AGUAGA | 1.01 | 1.08 | 1.05 |
| GCGAUC | 0.968 | 0.948 | 1.02 |
| UAGAUG | 1.1 | 1.17 | 1.07 |
| UGGACA | 0.973 | 0.993 | 0.99 |
| CGCCCG | 1.43 | 1.22 | 1.33 |
| AUGAUG | 3.17 | 3.42 | 2.39 |
| UAAUGA | 1.05 | 1.2 | 1.03 |

| Sequence | RBNS R-value (protein concentration: 250 nM) | RBNS R-value (protein concentration: 500 nM) | RBNS R-value (protein concentration: 1000 nM) |
| --- | --- | --- | --- |
| GCGAUU | 1.23 | 1.24 | 1.15 |
| GAACUU | 0.955 | 0.971 | 0.985 |
| GAUUGC | 1.7 | 1.68 | 1.42 |
| AACGUG | 0.922 | 0.984 | 0.974 |
| CGUUCA | 0.9 | 0.886 | 0.924 |
| UCUGAC | 1.02 | 0.998 | 1.05 |
| GGAUUG | 1.02 | 1.02 | 1.02 |
| CUUGAC | 1.28 | 1.19 | 1.22 |
| AGGAUU | 1.04 | 1.06 | 1.06 |
| CCGGGA | 1.4 | 1.21 | 1.27 |
| GAUUCA | 1.44 | 1.56 | 1.35 |
| GCCAAA | 1.06 | 1.08 | 1.1 |
| GAUUCU | 1.53 | 1.6 | 1.33 |
| CGGGGA | 1.15 | 1.1 | 1.16 |
| GCUUGU | 0.92 | 0.92 | 0.939 |
| CUUUAU | 0.759 | 0.733 | 0.732 |
| GGUCGG | 0.934 | 0.838 | 0.968 |
| CCCGAA | 1.44 | 1.33 | 1.35 |
| UCUAGU | 0.878 | 0.906 | 0.899 |
| UCGACU | 0.956 | 0.919 | 0.936 |
| AAUUUC | 1.06 | 1.11 | 1.05 |
| CGAUUA | 1.05 | 1.11 | 1.04 |
| AUUCUG | 1.19 | 1.22 | 1.1 |
| UGGAUU | 0.95 | 0.939 | 0.974 |

| Sequence | RBNS R-value (protein concentration: 250 nM) | RBNS R-value (protein concentration: 500 nM) | RBNS R-value (protein concentration: 1000 nM) |
| --- | --- | --- | --- |
| CUCUAC | 0.858 | 0.793 | 0.813 |
| AGGUAA | 0.909 | 0.998 | 0.997 |
| UAUGCC | 0.946 | 0.891 | 0.903 |
| GGCAUU | 1.01 | 0.953 | 0.972 |
| UAUGUG | 0.854 | 0.869 | 0.848 |
| GAAAAU | 1.12 | 1.29 | 1.19 |
| GAAUUU | 1.14 | 1.19 | 1.13 |
| GGCUAG | 1.05 | 1.01 | 1.03 |
| AUGUAG | 0.952 | 1.04 | 0.956 |
| CGAUCA | 0.917 | 0.906 | 0.977 |
| ACUUAC | 0.815 | 0.767 | 0.76 |
| CCAUGA | 1.4 | 1.43 | 1.27 |
| AGUCAA | 0.859 | 0.93 | 0.933 |
| AUGAGA | 1.23 | 1.31 | 1.23 |
| GAUGAU | 2.43 | 2.58 | 1.9 |
| CAUUGA | 1.33 | 1.37 | 1.22 |
| AAAUAG | 0.904 | 1.06 | 0.986 |
| CCCUGA | 1.44 | 1.41 | 1.35 |
| AGUGAA | 0.981 | 1.04 | 1.05 |
| GAUGAG | 1.61 | 1.68 | 1.43 |
| UUGACG | 1.14 | 1.1 | 1.07 |
| GGAUUU | 1.03 | 1.02 | 1.02 |
| CAUGUC | 0.881 | 0.88 | 0.921 |
| AAAAAU | 1.07 | 1.29 | 1.16 |

| Sequence | RBNS R-value (protein concentration: 250 nM) | RBNS R-value (protein concentration: 500 nM) | RBNS R-value (protein concentration: 1000 nM) |
| --- | --- | --- | --- |
| GGUACC | 1.07 | 1 | 1.08 |
| UCCACU | 0.991 | 0.933 | 0.95 |
| GAUAGU | 1.01 | 1.06 | 1 |
| CUGAUG | 2.47 | 2.58 | 1.97 |
| ACACCA | 1.16 | 1.1 | 1.1 |
| UAUGUA | 0.792 | 0.805 | 0.771 |
| CAAUGC | 0.943 | 0.936 | 0.955 |
| CAUUCG | 1.02 | 0.992 | 1.04 |
| AUAUGA | 1.1 | 1.23 | 1.07 |
| AGGACA | 1 | 1.03 | 1.04 |
| UGAUUA | 2.21 | 2.58 | 1.94 |
| CCCAGU | 1.09 | 1.03 | 1.06 |
| UUCUCC | 0.999 | 0.954 | 0.96 |
| CAUUUA | 0.761 | 0.749 | 0.752 |
| GAUUUG | 1.88 | 1.94 | 1.51 |
| AUUUGG | 1.1 | 1.17 | 1.06 |
| AGAUUA | 0.942 | 1.04 | 0.964 |
| GUGAUG | 2.02 | 2.17 | 1.72 |
| GGAUAU | 0.937 | 0.921 | 0.959 |
| GGAUCC | 1.04 | 0.978 | 1.05 |
| GUGAAA | 1.01 | 1.12 | 1.09 |
| UAUUGG | 0.864 | 0.848 | 0.873 |
| CGCGAU | 1.17 | 1.15 | 1.13 |
| GGGAUG | 1.12 | 1.08 | 1.09 |

| Sequence | RBNS R-value (protein concentration: 250 nM) | RBNS R-value (protein concentration: 500 nM) | RBNS R-value (protein concentration: 1000 nM) |
| --- | --- | --- | --- |
| CCUUGG | 1.13 | 1.03 | 1.12 |
| GCGAAU | 1.01 | 1.07 | 1.04 |
| AAUGAA | 0.954 | 1.1 | 1.03 |
| CUAACC | 0.953 | 0.903 | 0.903 |
| UGAGAA | 1.33 | 1.39 | 1.34 |
| CCCGGC | 1.27 | 1.14 | 1.24 |
| GCACCG | 1.14 | 1.09 | 1.14 |
| AUUGAG | 1.07 | 1.1 | 1.04 |
| GCCUGG | 1.12 | 1.05 | 1.15 |
| GAUGAC | 1.8 | 1.8 | 1.51 |
| AUGUGA | 1.15 | 1.26 | 1.14 |
| ACUGCC | 1 | 0.929 | 0.986 |
| CAGUAA | 0.864 | 0.913 | 0.866 |
| GCCCGU | 1.17 | 1.07 | 1.13 |
| GCCCGA | 1.52 | 1.34 | 1.36 |
| CGAUUC | 1.25 | 1.25 | 1.2 |
| GCUUGC | 1.01 | 0.943 | 0.985 |
| UGAUUC | 2.44 | 2.61 | 1.97 |
| ACAUGA | 1.25 | 1.37 | 1.2 |
| UCGAUA | 0.937 | 0.932 | 0.928 |
| CGAUCC | 1.08 | 1.01 | 1.06 |
